High-throughput results: PubChem, National Center for Advancing Translational Sciences (NCATS)
Tau FP inhib – tau fibrillization inhibition (FP). P10636. K18 P301L tau heparin fibrillization, Alexa594 FP, 6 h. Potency, µM (doses to about 57.7 µM), most hits filed as inhibitors. 280,000 compounds, 0.39% hits; further: nearly all actives have a fitted effect of over 55% in size
Target sequence (P10636 561-689 P618L limits assumed): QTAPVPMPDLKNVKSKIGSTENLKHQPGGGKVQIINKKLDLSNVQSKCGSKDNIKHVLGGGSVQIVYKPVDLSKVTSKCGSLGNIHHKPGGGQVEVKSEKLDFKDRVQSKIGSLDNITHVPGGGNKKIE
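Compound effects on tau fibrillization are measured by Alexa 594 fluorescence polarization (ex 555, em 632 nm). K18 P301L tau is used at 15 uM with 0.24 uM labeled tracer, and 20 uM heparin induces aggregation over 6 hr at 37 C.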
ALDH1A1 inh – ALDH1A1 (human) enzyme inhibition | P00352 | Purified ALDH1A1, NADH fluorescence, propionaldehyde substrate | Potency, µM (highest dose often 75.3 µM), most hits filed as inhibitors | 220,000 compounds, 7.3% hits | AID 1030; active means well fitted inhibition curve with a large enough effect, not every such curve was filed as active; inconclusive means small, poorly fitted or top-dose-only effect, or another doubt; inactive means no such curve, though single readings can be large or run the other way
JMJD2E inh – inhibitors of human JMJD2E histone demethylase; AID 2147; 230,000 compounds, 1.6% hits; B2RXH2; JMJD2E catalytic domain, FDH-coupled NADH fluorescence (FDH is formaldehyde dehydrogenase); Potency, µM (titrated, usually from 57.1 µM), actives largely listed as inhibitors; active means well fitted inhibition curve with a large enough effect, not every such curve was filed as active; inconclusive means small, poorly fitted or top-dose-only effect, or another doubt; inactive means no such curve, though single readings can be large or run the other way; further: nearly all actives have a fitted effect of over 50% in size
Target sequence (B2RXH2 1-337 limits assumed): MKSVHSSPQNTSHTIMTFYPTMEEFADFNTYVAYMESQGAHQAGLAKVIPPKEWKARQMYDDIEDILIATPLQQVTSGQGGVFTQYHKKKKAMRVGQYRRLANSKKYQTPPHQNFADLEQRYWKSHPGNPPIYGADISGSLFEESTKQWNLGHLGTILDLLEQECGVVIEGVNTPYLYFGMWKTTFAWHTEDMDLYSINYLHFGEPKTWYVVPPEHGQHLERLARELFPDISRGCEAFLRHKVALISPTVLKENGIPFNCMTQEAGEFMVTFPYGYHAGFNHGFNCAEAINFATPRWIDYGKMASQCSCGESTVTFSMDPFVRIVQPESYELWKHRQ
Tau ThT inhib – tau fibrillization inhibition (ThT binding); P10636; recombinant tau K18 P301L, heparin-induced fibrillization, ThT fluorescence; Potency, µM (titrated, usually from 57.4 µM), usual class: inhibitors; 270,000 compounds, 2.1% hits; AID 1460; further: nearly all actives have a fitted effect of over 55% in size
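Fibril formation assay: tau K18 P301L at 15 uM with trace Alexa 594 label, heparin inducer 20 uM, pH 7 sodium acetate buffer, 37 C for 6 hr; endpoint ThT signal.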
HPGD block – HPGD (human) dehydrogenase inhibition. P15428. purified HPGD, NADH fluorescence kinetic, PGE2 substrate. Potency, µM, actives largely listed as inhibitors. 150,000 compounds, 4.3% hits; active means well fitted inhibition curve with a large enough effect, not every such curve was filed as active; inconclusive means small, poorly fitted or top-dose-only effect, or another doubt; inactive means no such curve, though single readings can be large or run the other way
Target sequence (P15428 whole entry, looked up): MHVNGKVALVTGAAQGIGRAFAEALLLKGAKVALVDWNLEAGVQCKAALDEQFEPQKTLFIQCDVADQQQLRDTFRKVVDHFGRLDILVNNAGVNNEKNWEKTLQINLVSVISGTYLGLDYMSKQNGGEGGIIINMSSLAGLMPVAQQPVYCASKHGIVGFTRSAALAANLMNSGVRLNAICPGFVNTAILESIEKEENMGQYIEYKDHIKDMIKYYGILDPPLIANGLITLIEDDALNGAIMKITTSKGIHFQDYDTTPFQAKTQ
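NADH formation kinetics: reaction with 30 uM PGE2 and 1 mM NAD+ (final), 20 nM enzyme, Tris-HCl pH 8 with Tween 20, after 15 min compound preincubation at room temperature. Fluorescence change, last versus first of five reads.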
Tau fluor counter – counter-screen for tau fibril formation inhibitors; Potency, µM (highest dose often 57.7 µM); 280,000 compounds, 0.93% hits; AID 1463; tau K18 P301L Alexa594 fluorescence, heparin fibrillization; further: nearly all actives have a fitted effect of over 55% in size
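Human tau K18 P301L (15 uM unlabeled, 0.24 uM Alexa 594-labeled) in 100 mM sodium acetate pH 7 with 20 uM heparin, 6 hr at 37 C. ThT 30 uM added, 1 hr ambient; Alexa 594 FP and total fluorescence read at 555/632 nm.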
Of the large screens only hits and unclear results are named; the others gave an inactive call; [ ] = dose if it differs, or a comment. Sampled rows, rich in hits. Any-hit rate of the full collection: about 9.9%. Unless noted, the call rests on the fitted dose curve; in most records, active means well fitted curve in the direction sought with a large enough effect; inconclusive means small, poorly fitted or top-dose-only effect, or another doubt; inactive means no such curve, though single readings can be large; an effect the other way counts as inactive or inconclusive.

COc1ccc(CC(=O)NNC(=S)Nc2ccc(Br)cc2)cc1	ALDH1A1 inh 17.8µM
O=C(CSc1nnc2scc(-c3ccccc3)n12)Nc1ccc(Cl)cc1	none (no result: ALDH1A1 inh, JMJD2E inh, HPGD block)
Cc1cccc(C(=O)Oc2csc(=S)n2C(=O)c2cccc(C)c2)c1	ALDH1A1 inh 8.91µM, JMJD2E inh inconclusive, Tau ThT inhib 12.6µM, HPGD block 14.1µM
CC1CCN(CC(=O)Nc2ccc(N3CCCCCC3)cc2)CC1	ALDH1A1 inh inconclusive, JMJD2E inh 22µM, Tau ThT inhib inconclusive (no result: HPGD block)
CCC(=O)N1CC23C=CC(CC2CC12CCCCC2)O3 (centres undefined)	ALDH1A1 inh 15.8µM
c1ccc(Cc2nnc3sc(-c4ccncc4)nn23)cc1	ALDH1A1 inh 7.9µM, HPGD block 11µM
O=C(c1cn(CCOc2ccc(Cl)cc2)c2ccccc12)C1CCCCC1	none (no result: ALDH1A1 inh, JMJD2E inh, HPGD block)
Cc1cc(C)cc(Oc2coc3c(CN4CCN(C)CC4)c(O)ccc3c2=O)c1	Tau ThT inhib inconclusive (no result: ALDH1A1 inh, JMJD2E inh, HPGD block)
O=c1oc2ccccc2c(O)c1/C=N/c1nc(-c2ccc(O)c(O)c2)cs1	ALDH1A1 inh 3.5µM (no result: Tau FP inhib, JMJD2E inh, Tau ThT inhib, Tau fluor counter)
Cc1ccc(/C(N)=N/OC(=O)c2ccc(C)cc2Cl)cc1	HPGD block inconclusive
Cc1ccc(C2NC(=O)NC(O)(C(F)(F)F)C2C(=O)c2cccs2)o1 (centres undefined)	ALDH1A1 inh inconclusive
O=C(CCSCc1cccc(Cl)c1)NCc1ccccc1Cl	none (no result: ALDH1A1 inh, JMJD2E inh, HPGD block)
Cc1c(Cl)cccc1NC(=S)NC(=O)CCN1C(=O)c2ccccc2C1=O	ALDH1A1 inh inconclusive
COc1ccc(CC(=O)NNC(=O)Cc2ccc(OC)cc2)cc1	none (no result: HPGD block)
N#CCCSc1ccccc1NC(=O)c1ccc(S(=O)(=O)N2CCCC2)cc1	ALDH1A1 inh 2.5µM, HPGD block 11µM
CC(C)[C@H](NC(=O)OC(C)(C)C)[C@@H](O)CC(=O)C(C)(C)C	none (no result: JMJD2E inh, HPGD block)
Oc1c(Br)cc(Br)cc1C=Nc1ccc2c(c1)OCCO2	Tau FP inhib inconclusive, Tau ThT inhib 11µM (no result: HPGD block)
Cc1cccc(Cn2c(=O)n(CCC(=O)NCc3ccc4c(c3)OCO4)c(=O)c3sccc32)c1	none (no result: ALDH1A1 inh, JMJD2E inh, HPGD block)
COc1ccc(NC(=O)CC(C)S(=O)(=O)c2cc3c(cc2C)NC(=O)CO3)cc1OC (centres undefined)	none (no result: ALDH1A1 inh, JMJD2E inh, HPGD block)
O=S(=O)(Nc1ncccn1)c1ccc(NC(=S)NCc2cccnc2)cc1	none (no result: HPGD block)
O=C1N(Cc2cccc(Cl)c2)C[C@@H]2C[C@@H](c3cccn3-c3cccnc3)N3CCC[C@@]123	ALDH1A1 inh 7.08µM (no result: HPGD block)
Cc1cccc(/C=N/n2c(-c3ccncc3)n[nH]c2=S)c1	JMJD2E inh inconclusive, HPGD block 16µM
O=C(CCN1C(=O)c2ccccc2C1=O)NC(=S)Nc1ccccc1Cl	ALDH1A1 inh 22µM
Nc1nonc1C(=O)N/N=C/c1ccc(-c2ccc(Cl)c(C(=O)O)c2)o1	ALDH1A1 inh 3.98µM, JMJD2E inh inconclusive, Tau ThT inhib inconclusive (no result: HPGD block)
Cc1c(Cc2ccc3c(c2)OCO3)sc(NC(=O)c2cccc3ccccc23)c1C(N)=O	Tau FP inhib inconclusive, ALDH1A1 inh 14µM, JMJD2E inh inconclusive, Tau ThT inhib inconclusive, HPGD block 14µM, Tau fluor counter inconclusive
Cc1ccc(NC(=O)CSc2ncc3ccccn23)cc1C	ALDH1A1 inh 3.16µM (no result: HPGD block)
CC(C)CC1NC(=O)C(CCCN)NC(=O)C(C(C)C)NC(=O)C2CCCN2C(=O)C(Cc2ccccc2)NC(=O)C(CC(C)C)NC(=O)C(CCCN)NC(=O)C(C(C)C)NC(=O)C2CCCN2C(=O)C(Cc2ccccc2)NC1=O (centres undefined)	JMJD2E inh 25µM
CCOC(=O)N1CCN(CCC(=O)c2ccc(Cl)cc2)CC1	Tau FP inhib inconclusive, ALDH1A1 inh 0.089µM, HPGD block 25µM
Cc1sc2ccccc2[n+]1CCC(C)S(=O)(=O)[O-] (centres undefined)	Tau ThT inhib inconclusive
CCCCC1=CC2=C(c3ccco3)C(=O)C(C)(OC(=O)c3ccc(OC)cc3)C(=O)C2=CN1CCCCO (centres undefined)	ALDH1A1 inh inconclusive, Tau ThT inhib inconclusive
O=C1CC(N2CCCCCC2)C(=O)N1c1ccc2c(c1)OCO2 (centres undefined)	ALDH1A1 inh 5µM, Tau ThT inhib inconclusive
CCCOc1nc(N)c(C#N)c(-c2ccccc2F)c1C#N	ALDH1A1 inh 1µM
CCOc1ccccc1N1CC(c2nc3ccccc3n2CCOc2ccccc2OC)CC1=O (centres undefined)	none (no result: ALDH1A1 inh, JMJD2E inh, HPGD block)
CCOC(=O)c1c(Nc2ccc(C)c(C)c2)nnc(-c2ccccc2)c1-c1ccccc1	none (no result: ALDH1A1 inh, JMJD2E inh, HPGD block)
COc1ccnc(CSC(N)=Nc2ccc(F)cc2)c1	Tau FP inhib inconclusive, ALDH1A1 inh inconclusive, JMJD2E inh inconclusive, Tau ThT inhib 28µM
C[C@@H](C(=O)Nc1ccc2ccccc2c1)[C@H]1C[C@]1(C)[C@H](NC(=O)c1ccccc1)c1ccccc1	Tau FP inhib inconclusive, ALDH1A1 inh 0.79µM
COc1ccc(CN(C(=S)Nc2ccccc2)C2CC(=O)N(c3ccc(Cl)cc3)C2=O)cc1 (centres undefined)	Tau FP inhib inconclusive, ALDH1A1 inh 7.1µM, Tau fluor counter inconclusive
N#CCCN(Cc1cccnc1)C(=S)NC1CC2C=CC1C2 (centres undefined)	none (no result: HPGD block)
O=c1c2sc3ccccc3c2n(Cc2ccc(F)cc2)c(=O)n1Cc1ccco1	none (no result: ALDH1A1 inh, JMJD2E inh, HPGD block)
CN(C[C@H](Cc1ccccc1)N(C[C@H](Cc1cccc2ccccc12)N(CCc1ccccc1)N=O)N=O)N=O	none (no result: ALDH1A1 inh, HPGD block)
CCOC(=O)C1=C(C)Nc2ccccc2N=C1NC(=O)/C=C/c1ccc(OC)cc1OC	ALDH1A1 inh 20µM, JMJD2E inh inconclusive, Tau ThT inhib inconclusive (no result: HPGD block)
Cc1ccc(NC(=O)Nc2nnc(Cc3ccc([N+](=O)[O-])cc3)s2)cc1C	Tau FP inhib inconclusive, Tau ThT inhib inconclusive, Tau fluor counter 5µM[quencher]
O=C(NCC1CCCO1)c1ccc2c(c1)OCO2 (centres undefined)	HPGD block 2µM
Cc1ccc(C)n1-c1ccc(N2CCOCC2)cc1	ALDH1A1 inh 7.1µM, JMJD2E inh inconclusive, Tau ThT inhib 8.9µM
COc1cccc2cc(C(=O)N3CCc4ccccc4C3)c(=O)oc12	HPGD block 7.9µM
CNC(=O)/C(=C\c1ccc2c(c1)OCO2)NC(=O)c1ccc(Br)cc1	none
CCOC(=O)c1ccc(NC(=O)CSc2ncc(S(=O)(=O)c3ccc(C)c(Cl)c3)c(=O)[nH]2)cc1	none (no result: ALDH1A1 inh, JMJD2E inh, HPGD block)
NCCNC[C@H](O)CO	none (no result: Tau FP inhib, JMJD2E inh, Tau ThT inhib, Tau fluor counter)
CCOCCCNS(=O)(=O)c1ccc2c(c1)OCCO2	JMJD2E inh inconclusive, Tau ThT inhib 16µM, Tau fluor counter 16µM[quencher] (no result: HPGD block)
